# From article PMC7862700, “An all-to-all approach to the identification of sequence-specific readers for epigenetic DNA modifications on cytosine”
# Legend:
# Experiment in all cases: DAPPL (digital affinity profiling via proximity ligation, sequencing); 10 mM Tris-HCl pH 7.5, 50 mM NaCl, 1 mM DTT, 4% glycerol, room temperature, 30 min; GST-TFs on glutathione beads, 16-mer random dsDNA library, 0.1% formaldehyde crosslink after washing; high values mean tight binding
# FLI1 = molecular target: T1, FLI1 (Homo sapiens, UniProt Q01543 1-452); details: protein: recombinant; tags: N-terminal GST; dsDNA, one strand shown
# T1 sequence: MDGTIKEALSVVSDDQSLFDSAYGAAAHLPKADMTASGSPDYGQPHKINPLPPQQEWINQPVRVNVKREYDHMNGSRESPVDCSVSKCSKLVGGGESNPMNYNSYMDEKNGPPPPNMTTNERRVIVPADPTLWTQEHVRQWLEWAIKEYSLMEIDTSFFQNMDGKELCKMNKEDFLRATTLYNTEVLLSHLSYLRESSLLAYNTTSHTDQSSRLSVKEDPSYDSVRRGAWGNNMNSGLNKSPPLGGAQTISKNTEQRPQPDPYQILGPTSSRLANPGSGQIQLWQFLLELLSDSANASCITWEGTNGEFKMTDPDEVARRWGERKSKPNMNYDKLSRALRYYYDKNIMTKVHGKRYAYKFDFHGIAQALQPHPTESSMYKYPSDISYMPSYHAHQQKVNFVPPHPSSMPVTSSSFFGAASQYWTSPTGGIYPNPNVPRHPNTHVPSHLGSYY
# Method in brief: (§1)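 Human transcription factors fused to GST were expressed in yeast, captured on glutathione beads, given DNA barcodes and pooled with a GST-only negative control. Pools were incubated with 200 nmole of a 16-mer random double-stranded DNA library in Tris/NaCl/DTT/glycerol buffer at room temperature for 30 min. They were then washed, crosslinked with 0.1% formaldehyde, proximity-ligated (BsaI/T4 ligase, 1 h, 37 °C), PCR-amplified and sequenced on an Illumina NextSeq500. Binding signal is each 6-mer's read frequency for a factor divided by its frequency for the GST control.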
# ELK1 = molecular target: T2, ELK1 (Homo sapiens, UniProt P19419 1-428); details: protein: recombinant; tags: N-terminal GST; dsDNA, one strand shown
# T2 sequence: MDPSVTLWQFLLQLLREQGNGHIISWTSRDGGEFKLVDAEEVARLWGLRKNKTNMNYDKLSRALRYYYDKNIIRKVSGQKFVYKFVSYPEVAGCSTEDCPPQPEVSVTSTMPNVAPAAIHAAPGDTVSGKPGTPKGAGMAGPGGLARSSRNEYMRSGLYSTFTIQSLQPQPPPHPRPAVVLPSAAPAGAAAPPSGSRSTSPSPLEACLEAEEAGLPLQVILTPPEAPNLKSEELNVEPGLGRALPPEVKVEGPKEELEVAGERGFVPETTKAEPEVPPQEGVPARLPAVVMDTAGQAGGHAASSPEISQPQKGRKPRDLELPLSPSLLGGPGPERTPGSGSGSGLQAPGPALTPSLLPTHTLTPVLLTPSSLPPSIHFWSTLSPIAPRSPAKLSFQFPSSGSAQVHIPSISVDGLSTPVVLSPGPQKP
# Method in brief: as §1
# GABPA = molecular target: T3, GABPA (Homo sapiens, UniProt Q06546 1-454); details: protein: recombinant; tags: N-terminal GST; dsDNA, one strand shown
# T3 sequence: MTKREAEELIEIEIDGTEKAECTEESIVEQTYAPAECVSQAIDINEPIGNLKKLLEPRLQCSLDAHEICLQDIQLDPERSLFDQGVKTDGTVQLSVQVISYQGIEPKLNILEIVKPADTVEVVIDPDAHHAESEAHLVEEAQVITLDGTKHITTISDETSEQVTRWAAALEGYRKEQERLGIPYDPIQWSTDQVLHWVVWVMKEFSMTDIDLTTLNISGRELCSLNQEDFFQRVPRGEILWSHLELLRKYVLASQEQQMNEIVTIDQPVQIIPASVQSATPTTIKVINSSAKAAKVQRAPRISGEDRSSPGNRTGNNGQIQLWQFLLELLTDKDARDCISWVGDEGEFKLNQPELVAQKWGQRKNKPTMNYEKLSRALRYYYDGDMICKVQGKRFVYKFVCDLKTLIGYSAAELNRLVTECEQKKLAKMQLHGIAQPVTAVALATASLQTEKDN
# Method in brief: as §1
# ERG = molecular target: T4, ERG (Homo sapiens, UniProt P11308 1-479); details: protein: recombinant; tags: N-terminal GST; dsDNA, one strand shown
# T4 sequence: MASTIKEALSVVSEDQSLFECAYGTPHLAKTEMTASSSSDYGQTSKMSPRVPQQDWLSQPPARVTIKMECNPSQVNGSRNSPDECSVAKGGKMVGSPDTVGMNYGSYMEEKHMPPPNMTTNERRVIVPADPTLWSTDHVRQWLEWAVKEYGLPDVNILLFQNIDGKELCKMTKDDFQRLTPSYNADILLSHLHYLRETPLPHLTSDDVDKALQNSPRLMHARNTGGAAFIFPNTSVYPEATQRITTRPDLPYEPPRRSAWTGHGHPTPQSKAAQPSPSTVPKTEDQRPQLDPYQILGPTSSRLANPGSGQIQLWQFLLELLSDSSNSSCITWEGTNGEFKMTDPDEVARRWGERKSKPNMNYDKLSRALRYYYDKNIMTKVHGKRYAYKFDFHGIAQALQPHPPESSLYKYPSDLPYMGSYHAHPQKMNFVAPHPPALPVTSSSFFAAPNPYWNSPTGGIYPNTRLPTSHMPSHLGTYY
# Method in brief: as §1
# ELF1 = ELF1 (Homo sapiens, UniProt P32519 1-619); details: protein: recombinant; tags: N-terminal GST; dsDNA, one strand shown
# Method in brief: as §1
# EHF = molecular target: T5, EHF (Homo sapiens, UniProt Q9NZC4 1-300); details: protein: recombinant; tags: N-terminal GST; dsDNA, one strand shown
# T5 sequence: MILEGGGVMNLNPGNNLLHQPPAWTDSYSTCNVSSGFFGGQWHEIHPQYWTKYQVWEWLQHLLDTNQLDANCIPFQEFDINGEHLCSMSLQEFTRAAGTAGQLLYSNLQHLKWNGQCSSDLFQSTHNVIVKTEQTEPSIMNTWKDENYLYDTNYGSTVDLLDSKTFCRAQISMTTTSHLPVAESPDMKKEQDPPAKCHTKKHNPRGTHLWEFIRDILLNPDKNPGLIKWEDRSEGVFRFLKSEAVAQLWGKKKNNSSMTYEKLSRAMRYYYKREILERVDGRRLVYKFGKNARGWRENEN
# Method in brief: as §1
# SPI1 = SPI1 (Homo sapiens, UniProt P17947 1-270); details: protein: recombinant; tags: N-terminal GST; dsDNA, one strand shown
# Method in brief: as §1
# SPIB = SPIB (Homo sapiens, UniProt Q01892 1-262); details: protein: recombinant; tags: N-terminal GST; dsDNA, one strand shown
# Method in brief: as §1
# ELK3 = molecular target: T6, ELK3 (Homo sapiens, UniProt P41970 1-407); details: protein: recombinant; tags: N-terminal GST; dsDNA, one strand shown
# T6 sequence: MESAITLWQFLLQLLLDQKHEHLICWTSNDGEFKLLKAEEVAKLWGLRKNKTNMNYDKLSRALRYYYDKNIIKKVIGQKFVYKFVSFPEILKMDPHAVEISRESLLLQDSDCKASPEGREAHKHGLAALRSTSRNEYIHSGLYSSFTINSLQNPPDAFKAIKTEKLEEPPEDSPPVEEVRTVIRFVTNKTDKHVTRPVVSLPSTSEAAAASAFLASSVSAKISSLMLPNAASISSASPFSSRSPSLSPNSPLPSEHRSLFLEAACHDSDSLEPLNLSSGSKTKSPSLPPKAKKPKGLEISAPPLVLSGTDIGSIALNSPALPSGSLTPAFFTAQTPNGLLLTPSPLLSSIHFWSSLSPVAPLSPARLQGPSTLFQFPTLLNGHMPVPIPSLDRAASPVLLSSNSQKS
# Method in brief: as §1
# FEV = molecular target: T7, FEV (Homo sapiens, UniProt Q99581 1-238); details: protein: recombinant; tags: N-terminal GST; dsDNA, one strand shown
# T7 sequence: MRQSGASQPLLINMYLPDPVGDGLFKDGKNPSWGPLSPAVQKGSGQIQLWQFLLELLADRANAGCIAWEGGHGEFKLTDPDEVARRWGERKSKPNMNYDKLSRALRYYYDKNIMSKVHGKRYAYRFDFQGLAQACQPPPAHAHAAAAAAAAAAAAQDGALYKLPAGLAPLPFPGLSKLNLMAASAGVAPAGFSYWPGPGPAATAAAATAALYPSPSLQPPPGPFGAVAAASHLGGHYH
# Method in brief: as §1
# ETV5 = ETV5 (Homo sapiens, UniProt P41161 1-510); details: protein: recombinant; tags: N-terminal GST; dsDNA, one strand shown
# Method in brief: as §1
# HSF1 = HSF1 (Homo sapiens, UniProt Q00613 1-529); details: protein: recombinant; tags: N-terminal GST; chain copies: 3; dsDNA, one strand shown
# Method in brief: as §1
# SPIC = molecular target: T8, SPIC (Homo sapiens, UniProt Q8N5J4 1-248); details: protein: recombinant; tags: N-terminal GST; dsDNA, one strand shown
# T8 sequence: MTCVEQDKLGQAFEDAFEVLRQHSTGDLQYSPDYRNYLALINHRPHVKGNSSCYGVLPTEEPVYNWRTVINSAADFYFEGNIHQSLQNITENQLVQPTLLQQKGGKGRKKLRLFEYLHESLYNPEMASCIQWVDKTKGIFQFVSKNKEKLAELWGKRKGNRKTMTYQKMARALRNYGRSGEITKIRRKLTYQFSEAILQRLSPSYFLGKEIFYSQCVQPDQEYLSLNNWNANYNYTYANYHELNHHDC
# Method in brief: as §1
# ELF4 = ELF4 (Homo sapiens, UniProt Q99607 1-663); details: protein: recombinant; tags: N-terminal GST; dsDNA, one strand shown
# Method in brief: as §1
# ELK4 = molecular target: T9, ELK4 (Homo sapiens, UniProt P28324-2 1-405); details: protein: recombinant; tags: N-terminal GST; dsDNA, one strand shown
# T9 sequence: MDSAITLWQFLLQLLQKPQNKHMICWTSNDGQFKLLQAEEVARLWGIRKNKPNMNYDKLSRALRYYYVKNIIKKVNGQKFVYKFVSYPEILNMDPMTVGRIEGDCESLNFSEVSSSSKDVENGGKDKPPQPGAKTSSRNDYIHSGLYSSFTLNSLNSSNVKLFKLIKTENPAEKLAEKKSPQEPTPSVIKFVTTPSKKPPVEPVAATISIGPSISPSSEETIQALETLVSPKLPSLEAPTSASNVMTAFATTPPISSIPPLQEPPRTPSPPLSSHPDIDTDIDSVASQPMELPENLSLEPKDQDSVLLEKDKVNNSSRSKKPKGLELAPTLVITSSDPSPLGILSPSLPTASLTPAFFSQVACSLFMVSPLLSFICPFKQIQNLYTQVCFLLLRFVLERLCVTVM
# Method in brief: as §1
# ETV2 = molecular target: T10, ETV2 (Homo sapiens, UniProt O00321 1-342); details: protein: recombinant; tags: N-terminal GST; dsDNA, one strand shown
# T10 sequence: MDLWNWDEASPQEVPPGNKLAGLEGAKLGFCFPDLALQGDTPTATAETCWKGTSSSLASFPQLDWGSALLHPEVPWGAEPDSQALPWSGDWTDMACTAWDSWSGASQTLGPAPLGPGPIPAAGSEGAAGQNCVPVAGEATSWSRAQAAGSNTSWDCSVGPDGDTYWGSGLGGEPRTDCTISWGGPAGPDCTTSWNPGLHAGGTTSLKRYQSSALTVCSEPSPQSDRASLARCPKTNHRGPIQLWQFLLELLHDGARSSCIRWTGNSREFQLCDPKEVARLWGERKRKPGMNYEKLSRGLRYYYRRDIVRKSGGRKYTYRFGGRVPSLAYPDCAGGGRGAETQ
# Method in brief: as §1
# ELF3 = molecular target: T11, ELF3 (Homo sapiens, UniProt P78545 1-371); details: protein: recombinant; tags: N-terminal GST; dsDNA, one strand shown
# T11 sequence: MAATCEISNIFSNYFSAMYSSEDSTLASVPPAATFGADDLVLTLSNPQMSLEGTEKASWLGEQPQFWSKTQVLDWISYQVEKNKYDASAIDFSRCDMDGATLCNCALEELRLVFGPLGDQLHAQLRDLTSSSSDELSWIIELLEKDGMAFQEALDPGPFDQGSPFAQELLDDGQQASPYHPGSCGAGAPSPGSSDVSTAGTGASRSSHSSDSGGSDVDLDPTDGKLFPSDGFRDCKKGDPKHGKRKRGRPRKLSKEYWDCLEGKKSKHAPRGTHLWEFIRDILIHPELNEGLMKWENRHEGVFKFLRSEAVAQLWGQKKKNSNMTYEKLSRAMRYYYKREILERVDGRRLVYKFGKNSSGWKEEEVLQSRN
# Method in brief: as §1
# CRX = CRX (Homo sapiens, UniProt O43186 1-299); details: protein: recombinant; tags: N-terminal GST; dsDNA, one strand shown
# Method in brief: as §1
# ETV1 = ETV1 (Homo sapiens, UniProt P50549 1-477); details: protein: recombinant; tags: N-terminal GST; dsDNA, one strand shown
# Method in brief: as §1
# Sequence of ELF1 (P32519 whole entry): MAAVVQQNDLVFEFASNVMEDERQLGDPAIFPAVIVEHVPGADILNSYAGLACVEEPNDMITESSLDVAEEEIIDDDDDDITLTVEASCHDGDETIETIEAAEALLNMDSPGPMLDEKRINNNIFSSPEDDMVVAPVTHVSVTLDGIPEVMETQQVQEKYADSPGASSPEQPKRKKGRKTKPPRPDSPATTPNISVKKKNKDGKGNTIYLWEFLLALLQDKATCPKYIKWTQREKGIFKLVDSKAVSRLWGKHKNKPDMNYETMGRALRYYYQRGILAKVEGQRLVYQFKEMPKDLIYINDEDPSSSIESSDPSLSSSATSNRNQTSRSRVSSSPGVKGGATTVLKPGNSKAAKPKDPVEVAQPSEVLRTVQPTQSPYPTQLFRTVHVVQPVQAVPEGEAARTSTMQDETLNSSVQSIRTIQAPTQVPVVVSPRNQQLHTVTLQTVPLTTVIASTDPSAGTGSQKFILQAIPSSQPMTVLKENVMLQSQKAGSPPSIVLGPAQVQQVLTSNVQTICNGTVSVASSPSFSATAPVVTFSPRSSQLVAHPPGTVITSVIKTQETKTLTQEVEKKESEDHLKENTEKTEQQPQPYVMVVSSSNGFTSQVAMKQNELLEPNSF
# Sequence of CRX (O43186 whole entry): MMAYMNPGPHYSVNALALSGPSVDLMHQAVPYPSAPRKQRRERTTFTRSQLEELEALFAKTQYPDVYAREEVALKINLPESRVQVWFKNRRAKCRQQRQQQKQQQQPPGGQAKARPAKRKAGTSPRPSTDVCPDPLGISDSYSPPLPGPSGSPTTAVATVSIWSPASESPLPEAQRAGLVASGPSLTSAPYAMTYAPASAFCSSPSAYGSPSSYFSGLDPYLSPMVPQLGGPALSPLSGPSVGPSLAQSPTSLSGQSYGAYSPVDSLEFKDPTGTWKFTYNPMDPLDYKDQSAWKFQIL
# Sequence of ETV1 (P50549 whole entry): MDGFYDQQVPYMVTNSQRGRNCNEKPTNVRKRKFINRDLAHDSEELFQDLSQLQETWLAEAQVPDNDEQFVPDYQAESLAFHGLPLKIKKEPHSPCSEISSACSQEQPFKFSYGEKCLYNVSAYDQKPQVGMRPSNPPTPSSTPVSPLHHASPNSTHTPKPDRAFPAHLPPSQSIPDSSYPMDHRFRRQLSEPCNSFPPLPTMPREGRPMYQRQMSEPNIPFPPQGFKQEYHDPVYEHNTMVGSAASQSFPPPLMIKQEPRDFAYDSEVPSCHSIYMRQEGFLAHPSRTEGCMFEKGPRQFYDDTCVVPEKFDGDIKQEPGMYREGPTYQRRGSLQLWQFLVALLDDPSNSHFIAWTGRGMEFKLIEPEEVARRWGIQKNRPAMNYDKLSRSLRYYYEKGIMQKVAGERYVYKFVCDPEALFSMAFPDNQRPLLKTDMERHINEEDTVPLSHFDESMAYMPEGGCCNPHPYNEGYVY
# Sequence of ETV5 (P41161 whole entry): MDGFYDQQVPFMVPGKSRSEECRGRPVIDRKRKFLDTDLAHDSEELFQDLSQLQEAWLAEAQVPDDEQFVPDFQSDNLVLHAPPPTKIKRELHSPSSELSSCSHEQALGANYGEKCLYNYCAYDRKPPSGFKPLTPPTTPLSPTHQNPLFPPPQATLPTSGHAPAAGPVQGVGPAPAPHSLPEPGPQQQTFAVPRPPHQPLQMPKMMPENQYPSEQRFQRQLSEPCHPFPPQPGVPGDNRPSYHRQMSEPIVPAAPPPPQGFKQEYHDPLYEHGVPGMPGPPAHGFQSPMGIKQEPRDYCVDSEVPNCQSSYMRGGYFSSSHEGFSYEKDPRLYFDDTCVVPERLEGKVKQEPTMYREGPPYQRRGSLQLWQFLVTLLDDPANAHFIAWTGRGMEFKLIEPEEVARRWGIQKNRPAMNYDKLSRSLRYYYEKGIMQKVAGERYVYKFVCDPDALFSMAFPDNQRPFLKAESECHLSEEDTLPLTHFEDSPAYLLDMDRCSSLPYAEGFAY
# Sequence of SPIB (Q01892 whole entry): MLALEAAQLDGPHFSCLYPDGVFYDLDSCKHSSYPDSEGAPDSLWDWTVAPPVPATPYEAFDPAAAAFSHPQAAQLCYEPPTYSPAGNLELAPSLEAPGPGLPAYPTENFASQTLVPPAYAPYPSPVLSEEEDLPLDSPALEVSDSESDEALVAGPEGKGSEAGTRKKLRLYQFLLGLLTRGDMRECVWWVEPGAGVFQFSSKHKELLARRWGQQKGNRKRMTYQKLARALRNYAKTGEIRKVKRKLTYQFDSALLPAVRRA
# Sequence of ELF4 (Q99607 whole entry): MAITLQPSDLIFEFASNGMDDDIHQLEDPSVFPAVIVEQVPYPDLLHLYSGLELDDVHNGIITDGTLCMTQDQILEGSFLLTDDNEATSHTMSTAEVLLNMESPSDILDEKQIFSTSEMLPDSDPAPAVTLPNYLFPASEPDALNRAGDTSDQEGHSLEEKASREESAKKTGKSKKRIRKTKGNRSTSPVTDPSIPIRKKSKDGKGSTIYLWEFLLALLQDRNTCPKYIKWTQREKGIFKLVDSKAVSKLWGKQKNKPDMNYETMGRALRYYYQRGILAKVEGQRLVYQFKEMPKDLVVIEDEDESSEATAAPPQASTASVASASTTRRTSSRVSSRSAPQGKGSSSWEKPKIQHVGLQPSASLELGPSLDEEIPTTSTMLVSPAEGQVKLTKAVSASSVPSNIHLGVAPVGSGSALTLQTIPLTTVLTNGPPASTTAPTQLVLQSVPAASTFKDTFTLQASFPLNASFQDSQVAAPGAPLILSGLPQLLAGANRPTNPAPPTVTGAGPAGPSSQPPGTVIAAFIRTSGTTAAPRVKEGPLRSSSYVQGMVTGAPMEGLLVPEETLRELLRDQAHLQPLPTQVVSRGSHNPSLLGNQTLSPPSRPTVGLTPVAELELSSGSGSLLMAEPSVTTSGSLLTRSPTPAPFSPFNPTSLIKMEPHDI
# Sequence of HSF1 (Q00613 whole entry): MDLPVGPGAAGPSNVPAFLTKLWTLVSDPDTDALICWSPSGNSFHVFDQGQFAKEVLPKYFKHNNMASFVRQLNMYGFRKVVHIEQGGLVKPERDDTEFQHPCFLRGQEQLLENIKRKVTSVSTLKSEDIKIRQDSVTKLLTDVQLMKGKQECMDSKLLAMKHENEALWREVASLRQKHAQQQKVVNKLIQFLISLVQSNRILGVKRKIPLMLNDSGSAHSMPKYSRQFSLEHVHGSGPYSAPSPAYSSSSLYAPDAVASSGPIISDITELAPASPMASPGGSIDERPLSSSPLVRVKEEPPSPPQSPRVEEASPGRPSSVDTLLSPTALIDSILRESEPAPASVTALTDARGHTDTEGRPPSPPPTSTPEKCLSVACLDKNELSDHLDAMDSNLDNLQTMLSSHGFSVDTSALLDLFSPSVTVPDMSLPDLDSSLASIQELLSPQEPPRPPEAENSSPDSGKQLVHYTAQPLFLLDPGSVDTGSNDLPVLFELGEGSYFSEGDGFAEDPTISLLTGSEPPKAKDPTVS
sequence,measurement,setting,value
ATGGCA,binding signal,FLI1,"1.26 fold enrichment (6-mer frequency, TF over GST control)"
same,binding signal,ELK1,"1.22 fold enrichment (6-mer frequency, TF over GST control)"
same,binding signal,GABPA,"1.26 fold enrichment (6-mer frequency, TF over GST control)"
same,binding signal,ERG,"1.27 fold enrichment (6-mer frequency, TF over GST control)"
same,binding signal,ELF1,"1.24 fold enrichment (6-mer frequency, TF over GST control)"
same,binding signal,EHF,"1.35 fold enrichment (6-mer frequency, TF over GST control)"
same,binding signal,SPI1,"1.21 fold enrichment (6-mer frequency, TF over GST control)"
same,binding signal,SPIB,"1.19 fold enrichment (6-mer frequency, TF over GST control)"
same,binding signal,ELK3,"1.22 fold enrichment (6-mer frequency, TF over GST control)"
same,binding signal,FEV,"1.44 fold enrichment (6-mer frequency, TF over GST control)"
same,binding signal,ETV5,"1.28 fold enrichment (6-mer frequency, TF over GST control)"
same,binding signal,HSF1,"1.1 fold enrichment (6-mer frequency, TF over GST control)"
same,binding signal,SPIC,"1.21 fold enrichment (6-mer frequency, TF over GST control)"
same,binding signal,ELF4,"1.2 fold enrichment (6-mer frequency, TF over GST control)"
same,binding signal,ELK4,"1.15 fold enrichment (6-mer frequency, TF over GST control)"
same,binding signal,ETV2,"1.31 fold enrichment (6-mer frequency, TF over GST control)"
same,binding signal,ELF3,"1.28 fold enrichment (6-mer frequency, TF over GST control)"
same,binding signal,CRX,"1.11 fold enrichment (6-mer frequency, TF over GST control)"
same,binding signal,ETV1,"1.27 fold enrichment (6-mer frequency, TF over GST control)"
